# Assay results taken from PubChem BioAssay.
# Active and inactive are the calls of the source. Unless noted, the rule behind the calls is not given here.
# Columns and labels:
# [1] = resazurin metabolic signal in HepG2 cells – cell-based, resazurin fluorescence, 24 h, PK04 Diversity Set, profiling panel (AID 1172); conditions: HepG2 viability, higher = more signal
# [2] = budding yeast growth changes without added modifier – OD600, strain BY4716, 24 h, basal condition, primary screen (AID 1173); conditions: S. cerevisiae BY4716 growth, OD600, 24 h; higher = more signal, called active from +8 up or from −8 down
# [3] = viability profiling in MM1S myeloma cells – cell-based, resazurin fluorescence, basal, 24 h, PK04 Diversity Set, profiling panel (AID 1174); conditions: higher = more signal, called active from +8 up or from −8 down;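 note: MM1S multiple myeloma cell line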
# [4] = molecular target: Dihydroorotate dehydrogenase (quinone), mitochondrial (Plasmodium falciparum (isolate 3D7)) (UniProt Q08210); assay: inhibition of P. falciparum DHODH – biochemical, C-terminal His tag, absorbance 600 nm, primary screen (AID 1175); conditions: PfDHODH enzyme, DCIP absorbance 600 nm; higher = more signal, called active from +8 up or from −8 down;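 note: recombinant parasite enzyme with a five histidine tag at its C terminus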
# [5] = inhibition of PAO1 biofilm formation – strain PAO1, LB-PBS medium, absorbance 600 nm, primary screen (AID 1176); conditions: P. aeruginosa PAO1 growth/biofilm, A600, 12 h; higher = more signal
# [6] = growth modulation of vineyard yeast isolate – strain RM11-1a, OD600, basal, 24 h, primary screen (AID 1177);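 note: cultures grown under basal conditions with no added stressor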; conditions: S. cerevisiae RM11-1a growth, OD600, 24 h; higher = more signal, called active from +8 up or from −8 down
# [7] = growth of efflux-deficient E. coli DRC39 – strain DRC39, OD650, 24 h, E. coli filamentation inducers, primary screen (AID 1178);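 note: growth measured as culture turbidity by optical density at 650 nm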; conditions: E. coli DRC39 acrAB, higher = more signal, called active from +8 up or from −8 down
# [8] = growth of efflux-deficient E. coli DRC39 – strain DRC39, OD650, 48 h, E. coli filamentation inducers, primary screen (AID 1179);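 note: screen aims at cell division blockers that make cells filament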; conditions: E. coli DRC39 delta-acrAB growth, higher = more signal, called active from +8 up or from −8 down
# [9] = viability profiling in RPMI8226 myeloma cells – cell-based, resazurin fluorescence, basal, 24 h, PK04 Diversity Set, profiling panel (AID 1180); conditions: higher = more signal;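 note: RPMI8826 multiple myeloma cell line at 5000 cells per well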
# [10] = molecular target: E3 ubiquitin-protein ligase XIAP (Homo sapiens) (UniProt P98170); assay: small molecules binding XIAP protein – biophysical, small-molecule microarray, fluorescence 635 nm, primary screen (AID 1181); conditions: higher = more signal;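 note: score merges 667 nm emission and signal to noise over triplicate slides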
# [11] = tested on: XIP peptide (Xip251-270) binding; assay: XIP fragment 251-270 binding compounds – biochemical, small-molecule microarray, fluorescence 635/667 nm, 0.1 µg/mL protein, primary screen (AID 1182); conditions: fluorescent protein binding, 635 nm, higher = more signal, called active from +8 up or from −8 down
# XIP peptide (Xip251-270) = assay: compounds binding XIP fragment 251-270 – biochemical, small-molecule microarray, fluorescence 635/667 nm, 0.5 µg/mL protein, primary screen (AID 1183); conditions: fluorescence 635 nm, higher = more signal
# [12] = blood-stage malaria parasite viability loss – strain 3D7, DAPI fluorescence, 100 nL, primary screen (AID 1184);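 note: parasites grown inside human red blood cells in medium with human serum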; conditions: P. falciparum 3D7 growth, 3 d, higher = more signal
# [13] = molecular target: Homeobox protein Hox-A13 (Mus musculus) (UniProt Q62424); assay: disruptors of Hoxa13 oligonucleotide interaction – biochemical, fluorescence polarization, labeled oligonucleotide, primary screen (AID 1185); conditions: Hoxa13:DNA binding, 15 min, higher = more signal, called active from +8 up or from −8 down
# [14] = blockers of DNA damage checkpoint Chk1 activation – imaging, HeLa, hydroxyurea, phospho-Chk1 antibody, percent positive cells, primary screen (AID 1186); conditions: hydroxyurea-induced phospho-Chk1 immunofluorescence imaging, higher = more signal
# [15] = blockers of DNA damage checkpoint Chk1 activation – imaging, HeLa, hydroxyurea, phospho-Chk1 nuclear intensity, primary screen (AID 1187); conditions: hydroxyurea-induced phospho-Chk1 immunofluorescence imaging, higher = more signal
# Dihydroorotate dehydrogenase (quinone), mitochondrial (Plasmodium falciparum (isolate 3D7)), sequence (Q08210 whole entry, looked up): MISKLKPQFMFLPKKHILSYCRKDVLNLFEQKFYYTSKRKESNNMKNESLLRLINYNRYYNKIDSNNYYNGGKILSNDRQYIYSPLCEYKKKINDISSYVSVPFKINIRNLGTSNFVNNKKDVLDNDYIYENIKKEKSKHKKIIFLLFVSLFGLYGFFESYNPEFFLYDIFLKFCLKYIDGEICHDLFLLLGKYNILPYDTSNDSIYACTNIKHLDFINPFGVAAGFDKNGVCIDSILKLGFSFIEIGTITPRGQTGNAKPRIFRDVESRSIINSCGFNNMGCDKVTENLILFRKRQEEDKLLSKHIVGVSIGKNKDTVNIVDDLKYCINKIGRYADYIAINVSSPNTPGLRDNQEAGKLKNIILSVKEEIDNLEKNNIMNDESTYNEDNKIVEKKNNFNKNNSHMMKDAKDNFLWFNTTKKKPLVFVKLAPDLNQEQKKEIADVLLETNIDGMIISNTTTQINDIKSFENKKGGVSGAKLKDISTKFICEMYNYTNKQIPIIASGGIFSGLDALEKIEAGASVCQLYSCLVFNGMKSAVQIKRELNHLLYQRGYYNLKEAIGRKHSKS
# E3 ubiquitin-protein ligase XIAP (Homo sapiens), sequence (P98170 whole entry, looked up, the tested form may be a part): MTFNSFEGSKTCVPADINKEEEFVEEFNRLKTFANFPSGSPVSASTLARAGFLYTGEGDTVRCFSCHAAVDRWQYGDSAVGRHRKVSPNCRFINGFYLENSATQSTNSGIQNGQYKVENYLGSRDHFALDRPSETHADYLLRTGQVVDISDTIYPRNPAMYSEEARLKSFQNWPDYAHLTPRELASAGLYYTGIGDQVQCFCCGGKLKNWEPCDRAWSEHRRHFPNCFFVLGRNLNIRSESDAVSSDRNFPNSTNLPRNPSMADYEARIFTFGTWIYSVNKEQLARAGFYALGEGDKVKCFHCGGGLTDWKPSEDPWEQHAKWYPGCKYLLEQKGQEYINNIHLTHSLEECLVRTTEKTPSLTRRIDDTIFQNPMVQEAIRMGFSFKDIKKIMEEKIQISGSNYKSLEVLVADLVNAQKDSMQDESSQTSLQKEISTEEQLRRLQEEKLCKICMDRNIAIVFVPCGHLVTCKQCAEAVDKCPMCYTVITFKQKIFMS
# Homeobox protein Hox-A13 (Mus musculus), sequence (Q62424 whole entry, looked up): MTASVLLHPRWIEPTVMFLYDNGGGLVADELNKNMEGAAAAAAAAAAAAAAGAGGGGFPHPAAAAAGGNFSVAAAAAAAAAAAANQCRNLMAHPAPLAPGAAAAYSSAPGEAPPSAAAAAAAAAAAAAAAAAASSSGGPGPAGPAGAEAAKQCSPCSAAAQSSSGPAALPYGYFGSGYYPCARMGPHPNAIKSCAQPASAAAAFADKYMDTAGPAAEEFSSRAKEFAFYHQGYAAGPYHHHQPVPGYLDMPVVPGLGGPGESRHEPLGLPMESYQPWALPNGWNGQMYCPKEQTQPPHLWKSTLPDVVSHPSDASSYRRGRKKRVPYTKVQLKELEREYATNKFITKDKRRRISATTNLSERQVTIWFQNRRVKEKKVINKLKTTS
smiles,measurement,setting,value
CCN(CC)c1ccc(N2CC=CC34O[C@@H]5C=CCOC(=O)[C@@H]5[C@H]3C(=O)N(CCCO)[C@@H]4C2=O)cc1 (some centres undefined),z-score,[1],-0.527
same,z-score,[2],-0.746 (inactive)
same,z-score,[3],0.242 (inactive)
same,composite z-score,[4],-1.47 (inactive)
same,z-score,[5],0.537 (inactive)
same,z-score,[6],-0.049 (inactive)
same,z-score,[7],1.27 (inactive)
same,z-score,[8],0.715 (inactive)
same,z-score,[9],0.4
same,composite z-score,[10],0.107
same,composite z-score,[11],0.309 (inactive)
same,composite z-score,XIP peptide (Xip251-270),0.306
same,z-score,[12],-1.55
same,z-score,[13],-4.02 (inactive)
same,z-score,[14],-0.232 (inactive)
same,z-score,[15],-0.569 (inactive)
COc1cc2c(cc1O)C(c1ccc(CN3CCCC3)cc1)N(Cc1cccc(OC(F)(F)F)c1)CC2 (centres undefined),z-score,[1],-2.98
same,z-score,[2],-16.5 (active)
same,z-score,[3],-9.24 (active)
same,composite z-score,[4],0.364 (inactive)
same,z-score,[5],-0.103 (inactive)
same,z-score,[6],-1.66 (inactive)
same,z-score,[7],-4.72 (inactive)
same,z-score,[8],-3.03 (inactive)
same,z-score,[9],-6.78
same,composite z-score,[10],0.0673
same,composite z-score,[11],-0.153 (inactive)
same,composite z-score,XIP peptide (Xip251-270),0.156
same,z-score,[12],-2.1
same,z-score,[13],-2.99 (inactive)
same,z-score,[14],0.0325 (inactive)
same,z-score,[15],0.348 (inactive)
O=C1C2C=CC(C(O)C(c3ccccc3)c3ccccc3)N(Nc3ccccc3)C2C(=O)N1c1ccccc1 (centres undefined),z-score,[1],0.9
same,z-score,[2],-0.659 (inactive)
same,z-score,[3],-1.05 (inactive)
same,composite z-score,[4],1.09 (inactive)
same,z-score,[5],1.26 (inactive)
same,z-score,[6],0.347 (inactive)
same,z-score,[7],-0.615 (inactive)
same,z-score,[8],-0.0085 (inactive)
same,z-score,[9],-0.403
same,composite z-score,[10],0.34
same,composite z-score,[11],2.35 (inactive)
same,composite z-score,XIP peptide (Xip251-270),0.722
same,z-score,[12],-0.28
same,z-score,[13],-1.33 (inactive)
same,z-score,[14],-0.571 (inactive)
same,z-score,[15],-0.706 (inactive)
C=CCOC(=O)[C@H]1[C@@H]2C(=O)O[C@@H](c3ccccc3)[C@@H](c3ccccc3)N2[C@@H](c2ccc(OCCOC(=O)[C@@H]3C[C@@H]4C(=O)N[C@@H](CC(C)C)C(=O)N4[C@@H]3c3ccc(O)cc3)cc2)[C@]12C(=O)Nc1ccc(I)cc12,z-score,[1],-1.11
same,z-score,[2],0.637 (inactive)
same,z-score,[3],-0.0917 (inactive)
same,composite z-score,[4],-1.41 (inactive)
same,z-score,[5],2.94 (inactive)
same,z-score,[6],-0.628 (inactive)
same,z-score,[7],0.214 (inactive)
same,z-score,[8],1.3 (inactive)
same,z-score,[9],0.518
same,composite z-score,[10],-0.0232
same,composite z-score,[11],1.47 (inactive)
same,composite z-score,XIP peptide (Xip251-270),0.788
same,z-score,[12],-1.79
same,z-score,[13],0.999 (inactive)
same,z-score,[14],-0.654 (inactive)
same,z-score,[15],0.112 (inactive)
N#Cc1ccc(C(O)C2C=CC3C(=O)N(c4ccccc4)C(=O)C3N2Nc2ccc([N+](=O)[O-])cc2)cc1 (centres undefined),z-score,[1],-0.298
same,z-score,[2],-0.0292 (inactive)
same,z-score,[3],-0.291 (inactive)
same,composite z-score,[4],0.154 (inactive)
same,z-score,[5],1.01 (inactive)
same,z-score,[6],-0.114 (inactive)
same,z-score,[7],-1.15 (inactive)
same,z-score,[8],-0.224 (inactive)
same,z-score,[9],-0.783
same,composite z-score,[10],-0.162
same,composite z-score,[11],1.04 (inactive)
same,composite z-score,XIP peptide (Xip251-270),0.807
same,z-score,[12],-1.84
same,z-score,[13],-4.34 (inactive)
same,z-score,[14],-0.138 (inactive)
same,z-score,[15],-1.24 (inactive)
COC(=O)[C@@]1(Cc2ccc(F)cc2)[C@H]2c3cc(C(=O)N(C)C)n(CCn4cc([N+](=O)[O-])nc4C)c3C[C@H]2CN1C(=O)c1ccccc1,z-score,[1],-1.02
same,z-score,[2],1.94 (inactive)
same,z-score,[3],-1.05 (inactive)
same,composite z-score,[4],-0.165 (inactive)
same,z-score,[5],0.122 (inactive)
same,z-score,[6],0.502 (inactive)
same,z-score,[7],-0.984 (inactive)
same,z-score,[8],-0.566 (inactive)
same,z-score,[9],-0.801
same,composite z-score,[10],0.267
same,composite z-score,[11],0.128 (inactive)
same,composite z-score,XIP peptide (Xip251-270),0.5
same,z-score,[12],0.653
same,z-score,[13],-2.06 (inactive)
same,z-score,[14],0.581 (inactive)
same,z-score,[15],0.197 (inactive)
CCOC(=O)C[C@H]1[C@H](OC(=O)c2ccc(C(=O)c3ccccc3)cc2)[C@@H](NC(=O)c2ccc3ccccc3c2)c2cc(OCCCO)ccc2N1C(=O)c1ccc2ccccc2n1,z-score,[1],0.213
same,z-score,[2],-0.628 (inactive)
same,z-score,[3],0.64 (inactive)
same,composite z-score,[4],0.824 (inactive)
same,z-score,[5],-0.595 (inactive)
same,z-score,[6],0.351 (inactive)
same,z-score,[7],0.571 (inactive)
same,z-score,[8],0.534 (inactive)
same,z-score,[9],0.395
same,composite z-score,[10],-0.0726
same,composite z-score,[11],0.27 (inactive)
same,composite z-score,XIP peptide (Xip251-270),0.197
same,z-score,[12],-2.68
same,z-score,[13],-1.96 (inactive)
same,z-score,[14],-0.318 (inactive)
same,z-score,[15],0.25 (inactive)
CO[C@H]1O[C@H](CO)[C@@H](OC(=O)Nc2ccc3c(c2)OCO3)[C@@H]2OC(=O)[C@@H](Cc3ccccc3)C/C=C/C[C@H](Cc3ccccc3)C(=O)O[C@@H]12,z-score,[1],-1.37
same,z-score,[2],0.904 (inactive)
same,z-score,[3],-2.59 (inactive)
same,composite z-score,[4],-0.675 (inactive)
same,z-score,[5],0.509 (inactive)
same,z-score,[6],2.14 (inactive)
same,z-score,[7],0.307 (inactive)
same,z-score,[8],0.312 (inactive)
same,z-score,[9],-1.38
same,composite z-score,[10],0.785
same,composite z-score,[11],0.462 (inactive)
same,composite z-score,XIP peptide (Xip251-270),0.692
same,z-score,[12],-0.967
same,z-score,[13],-8.19 (active)
same,z-score,[14],-0.508 (inactive)
same,z-score,[15],-0.215 (inactive)
CCCC[C@@H]1C[C@H]1[C@@H](NC(=O)Cc1ccccc1)c1ccc(Cl)cc1,z-score,[1],1.95
same,z-score,[2],0.0658 (inactive)
same,z-score,[3],0.625 (inactive)
same,composite z-score,[4],-1.36 (inactive)
same,z-score,[5],0.33 (inactive)
same,z-score,[6],0.335 (inactive)
same,z-score,[7],-0.704 (inactive)
same,z-score,[8],-0.162 (inactive)
same,z-score,[9],-4.68
same,composite z-score,[10],-0.0103
same,composite z-score,[11],0.155 (inactive)
same,composite z-score,XIP peptide (Xip251-270),0.503
same,z-score,[12],-0.0042
same,z-score,[13],-2.08 (inactive)
same,z-score,[14],-0.114 (inactive)
same,z-score,[15],-0.588 (inactive)
